Data taken from PubChem BioAssay AID1159580 (chemical genetic matrix, 2015).
In all, about 5,500 compounds went through this assay and about 2,000 (36%) were called active. About 18% were inconclusive and are not listed. Rule as the data show it: active = normalized growth mostly below about 0.91 (no sharp cut-off); inconclusive = no clear call, values can overlap the other calls; inactive = mostly above about 0.92. This is one part of the list.

Experiment: chemical genetic growth profiling, strain panel (AID 1159580);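 also: tested at 20 µM; growth read once vehicle control cultures reached saturation at 30 °C; 1 = growth at the plate median or of vehicle wells; lower values mean less growth of the strain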
Conditions: growth OD

Measured: normalized growth

C[C@@H]1[C@H]2[C@H](O[C@@H]3O[C@H](CO)[C@@H](O)[C@H](O)[C@H]3O)OC=C(C(=O)O)[C@H]2C[C@@H]1O
inactive: S. cerevisiae deletion strains, locus YAL013W, strain DEP1, stronger effect = lower value 1.01 | S. cerevisiae deletion strains, locus YBR021W, strain FUR4, stronger effect = lower value 1.05 | S. cerevisiae deletion strains, locus YBR229C, strain ROT2, stronger effect = lower value 0.964 | S. cerevisiae deletion strains, locus YCL029C, strain bik1, stronger effect = lower value 0.963 | S. cerevisiae deletion strains, locus YDL035C, strain GPR1, stronger effect = lower value 1.02 | S. cerevisiae deletion strains, locus YDL074C, strain BRE1, stronger effect = lower value 1.08 | S. cerevisiae deletion strains, locus YDL101C, strain DUN1, stronger effect = lower value 0.98 | S. cerevisiae deletion strains, locus YDL134C, strain PPH21, stronger effect = lower value 0.999 | S. cerevisiae deletion strains, locus YDL185W, strain tfp1, stronger effect = lower value 0.962 | S. cerevisiae deletion strains, locus YDL192W, strain arf1, stronger effect = lower value 1.03 | S. cerevisiae deletion strains, locus YDR101C, strain arx1, stronger effect = lower value 1.01 | S. cerevisiae deletion strains, locus YDR162C, strain NBP2, stronger effect = lower value 0.963 | S. cerevisiae deletion strains, locus YDR318W, strain mcm21, stronger effect = lower value 0.986 | S. cerevisiae deletion strains, locus YDR388W, stronger effect = lower value 0.996 | S. cerevisiae deletion strains, locus YDR502C, strain sam2, stronger effect = lower value 1 | S. cerevisiae deletion strains, locus YEL061C, strain CIN8, stronger effect = lower value 0.999 | S. cerevisiae deletion strains, locus YER110C, stronger effect = lower value 0.974 | S. cerevisiae deletion strains, locus YER155C, strain BEM2, stronger effect = lower value 1.02 | S. cerevisiae deletion strains, locus YER167W, strain BCK2, stronger effect = lower value 1 | S. cerevisiae deletion strains, locus YGL078C, strain dbp3, stronger effect = lower value 0.986 | S. cerevisiae deletion strains, locus YGL086W, strain mad1, stronger effect = lower value 1.01 | S. cerevisiae deletion strains, locus YGL248W, strain PDE1, stronger effect = lower value 0.987 | S. cerevisiae deletion strains, locus YGR078C, strain PAC10, stronger effect = lower value 0.984 | S. cerevisiae deletion strains, locus YGR135W, strain pre9, stronger effect = lower value 0.98 | S. cerevisiae deletion strains, locus YGR252W, strain gcn5, stronger effect = lower value 0.995 | S. cerevisiae deletion strains, locus YHR030C, strain SLT2, stronger effect = lower value 1.01 | S. cerevisiae deletion strains, locus YHR079C, strain IRE1 (second series), stronger effect = lower value 0.985 | S. cerevisiae deletion strains, locus YHR094C, strain hxt1, stronger effect = lower value 0.991 | S. cerevisiae deletion strains, locus YHR129C, strain ARP1, stronger effect = lower value 1 | S. cerevisiae deletion strains, locus YHR200W, strain rpn10, stronger effect = lower value 0.99 | S. cerevisiae deletion strains, locus YIL066C, strain RNR3, stronger effect = lower value 1 | S. cerevisiae deletion strains, locus YIL073C, strain SPO22, stronger effect = lower value 1.01 | S. cerevisiae deletion strains, locus YIL125W, strain kgd1, stronger effect = lower value 0.978 | S. cerevisiae deletion strains, locus YIR030C, strain dcg1, stronger effect = lower value 0.995 | S. cerevisiae deletion strains, locus YJL095W, strain BCK1, stronger effect = lower value 0.996 | S. cerevisiae deletion strains, locus YJL134W, strain LCB3, stronger effect = lower value 0.988 | S. cerevisiae deletion strains, locus YJL168C, strain set2, stronger effect = lower value 1.01 | S. cerevisiae deletion strains, locus YJL187C, strain SWE1 (second series), stronger effect = lower value 0.987 | S. cerevisiae deletion strains, locus YJR043C, strain POL32, stronger effect = lower value 1.01 | S. cerevisiae deletion strains, locus YKL009W, strain mrt4, stronger effect = lower value 1.03 | S. cerevisiae deletion strains, locus YKL068W, stronger effect = lower value 0.977 | S. cerevisiae deletion strains, locus YKL085W, strain MDH1 (second series), stronger effect = lower value 0.987 | S. cerevisiae deletion strains, locus YKL085W, strain MDH1, stronger effect = lower value 0.987 | S. cerevisiae deletion strains, locus YKR001C, strain vps1, stronger effect = lower value 0.983 | S. cerevisiae deletion strains, locus YLR039C, strain RIC1, stronger effect = lower value 1.03 | S. cerevisiae deletion strains, locus YLR058C, strain SHM2, stronger effect = lower value 0.977 | S. cerevisiae deletion strains, locus YLR102C, strain apc9, stronger effect = lower value 0.987 | S. cerevisiae deletion strains, locus YLR262C, strain YPT6, stronger effect = lower value 0.908 | S. cerevisiae deletion strains, locus YLR268W, strain sec22, stronger effect = lower value 1.02 | S. cerevisiae deletion strains, locus YLR330W, strain CHS5, stronger effect = lower value 1.01 | S. cerevisiae deletion strains, locus YLR342W, strain FKS1 (second series), stronger effect = lower value 1.11 | S. cerevisiae deletion strains, locus YLR371W, strain rom2, stronger effect = lower value 0.978 | S. cerevisiae deletion strains, locus YLR418C, strain cdc73, stronger effect = lower value 0.984 | S. cerevisiae deletion strains, locus YML016C, strain PPZ1, stronger effect = lower value 0.998 | S. cerevisiae deletion strains, locus YML032C, strain rad52, stronger effect = lower value 0.995 | S. cerevisiae deletion strains, locus YML124C, strain tub3, stronger effect = lower value 0.992 | S. cerevisiae deletion strains, locus YMR078C, strain ctf18, stronger effect = lower value 0.976 | S. cerevisiae deletion strains, locus YMR223W, strain ubp8, stronger effect = lower value 1.02 | S. cerevisiae deletion strains, locus YMR307W, strain GAS1, stronger effect = lower value 1.16 | S. cerevisiae deletion strains, locus YNL067W, strain RPL9B, stronger effect = lower value 0.992 | S. cerevisiae deletion strains, locus YNL128W, strain TEP1, stronger effect = lower value 1 | S. cerevisiae deletion strains, locus YNL233W, strain BNI4, stronger effect = lower value 1.01 | S. cerevisiae deletion strains, locus YNL250W, strain rad50, stronger effect = lower value 0.992 | S. cerevisiae deletion strains, locus YNL271C, strain bni1, stronger effect = lower value 0.994 | S. cerevisiae deletion strains, locus YNL298W, strain CLA4, stronger effect = lower value 0.991 | S. cerevisiae deletion strains, locus YNL307C, strain MCK1, stronger effect = lower value 0.986 | S. cerevisiae deletion strains, locus YNR052C, strain pop2, stronger effect = lower value 0.96 | S. cerevisiae deletion strains, locus YOL012C, strain htz1 0.853 | S. cerevisiae deletion strains, locus YOL147C, strain pex11, stronger effect = lower value 0.991 | S. cerevisiae deletion strains, locus YOR061W, strain CKA2, stronger effect = lower value 0.962 | S. cerevisiae deletion strains, locus YOR069W, strain VPS5, stronger effect = lower value 0.999 | S. cerevisiae deletion strains, locus YOR136W, strain idh2, stronger effect = lower value 0.989 | S. cerevisiae deletion strains, locus YOR144C, strain elg1, stronger effect = lower value 0.981 | S. cerevisiae deletion strains, locus YOR184W, strain ser1, stronger effect = lower value 1.02 | S. cerevisiae deletion strains, locus YOR316C, strain cot1, stronger effect = lower value 0.981 | S. cerevisiae deletion strains, locus YPR119W, strain clb2, stronger effect = lower value 0.999 | S. cerevisiae deletion strains, locus YPR141C, strain kar3, stronger effect = lower value 0.97 | S. cerevisiae deletion strains, locus YPR163C, strain tif3, stronger effect = lower value 0.989 | S. cerevisiae deletion strains, locus YPR167C, strain met16, stronger effect = lower value 0.973 | S. cerevisiae deletion strains, strain wtn01, stronger effect = lower value 1.01 | S. cerevisiae strains, strain wild type, stronger effect = lower value 1
